PubChem BioAssay AID1159580 (chemical genetic matrix, 2015)
“And” between values parts separate entries of the source, which are not always exact repeats. Equal values may be shown once. Hit rate of the full screen: of about 5,500 compounds, about 2,000 (36%) were called active. About 18% were inconclusive and are not listed. No stated cut-off is given here; in the data, active means normalized growth mostly below about 0.91 (no sharp cut-off); inconclusive means no clear call, values can overlap the other calls; inactive means mostly above about 0.92. The list shows a part of the results.

Assay: chemical genetic growth profiling, strain panel (AID 1159580);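 further: tested at 20 µM; growth read once vehicle control cultures reached saturation at 30 °C; 1 = growth at the plate median or of vehicle wells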
Conditions: growth OD

Measured: normalized growth

NCCCNCCSP(=O)(O)O
inactive: S. cerevisiae deletion strains, locus YJR075W, strain HOC1, stronger effect = lower value 1.01 | S. cerevisiae deletion strains, locus YKL009W, strain mrt4, stronger effect = lower value 0.969 | S. cerevisiae deletion strains, locus YKL068W, stronger effect = lower value 0.982 | S. cerevisiae deletion strains, locus YKL085W, strain MDH1 (second series), stronger effect = lower value 0.985 | S. cerevisiae deletion strains, locus YKL085W, strain MDH1, stronger effect = lower value 0.985 | S. cerevisiae deletion strains, locus YKL160W, strain elf1, stronger effect = lower value 0.963 | S. cerevisiae deletion strains, locus YKL190W, strain CNB1, stronger effect = lower value 0.988 | S. cerevisiae deletion strains, locus YKR001C, strain vps1, stronger effect = lower value 0.986 | S. cerevisiae deletion strains, locus YKR026C, strain gcn3, stronger effect = lower value 0.984 | S. cerevisiae deletion strains, locus YKR091W, strain srl3, stronger effect = lower value 0.969 | S. cerevisiae deletion strains, locus YLL001W, strain dnm1, stronger effect = lower value 0.954 | S. cerevisiae deletion strains, locus YLL026W, stronger effect = lower value 0.972 | S. cerevisiae deletion strains, locus YLL041C, strain sdh2, stronger effect = lower value 0.983 | S. cerevisiae deletion strains, locus YLR027C, strain aat2, stronger effect = lower value 0.964 | S. cerevisiae deletion strains, locus YLR039C, strain RIC1, stronger effect = lower value 0.974 | S. cerevisiae deletion strains, locus YLR058C, strain SHM2, stronger effect = lower value 0.989 | S. cerevisiae deletion strains, locus YLR102C, strain apc9, stronger effect = lower value 0.992 | S. cerevisiae deletion strains, locus YLR221C, strain rsa3, stronger effect = lower value 0.952 | S. cerevisiae deletion strains, locus YLR258W, strain gsy2, stronger effect = lower value 0.994 | S. cerevisiae deletion strains, locus YLR262C, strain YPT6 (second series), stronger effect = lower value 0.96 | S. cerevisiae deletion strains, locus YLR262C, strain YPT6, stronger effect = lower value 0.973 | S. cerevisiae deletion strains, locus YLR268W, strain sec22, stronger effect = lower value 0.995 | S. cerevisiae deletion strains, locus YLR320W, strain mms22, stronger effect = lower value 0.961 | S. cerevisiae deletion strains, locus YLR330W, strain CHS5, stronger effect = lower value 0.989 | S. cerevisiae deletion strains, locus YLR342W, strain FKS1 (second series), stronger effect = lower value 0.975 | S. cerevisiae deletion strains, locus YLR342W, strain FKS1, stronger effect = lower value 0.979 | S. cerevisiae deletion strains, locus YLR357W, strain rsc2, stronger effect = lower value 0.957 | S. cerevisiae deletion strains, locus YLR370C, strain arc18, stronger effect = lower value 0.969 | S. cerevisiae deletion strains, locus YLR371W, strain rom2, stronger effect = lower value 0.974 | S. cerevisiae deletion strains, locus YLR384C, strain iki3, stronger effect = lower value 0.96 | S. cerevisiae deletion strains, locus YLR418C, strain cdc73, stronger effect = lower value 1.01 | S. cerevisiae deletion strains, locus YML016C, strain PPZ1, stronger effect = lower value 0.99 | S. cerevisiae deletion strains, locus YML032C, strain rad52, stronger effect = lower value 0.978 | S. cerevisiae deletion strains, locus YML120C, strain ndi1, stronger effect = lower value 0.964 | S. cerevisiae deletion strains, locus YML124C, strain tub3, stronger effect = lower value 0.991 | S. cerevisiae deletion strains, locus YMR058W, strain fet3, stronger effect = lower value 0.976 | S. cerevisiae deletion strains, locus YMR078C, strain ctf18, stronger effect = lower value 0.981 | S. cerevisiae deletion strains, locus YMR125W, strain sto1, stronger effect = lower value 0.975 | S. cerevisiae deletion strains, locus YMR129W, stronger effect = lower value 0.99 | S. cerevisiae deletion strains, locus YMR205C, strain PFK2, stronger effect = lower value 0.937 | S. cerevisiae deletion strains, locus YMR223W, strain ubp8, stronger effect = lower value 0.973 | S. cerevisiae deletion strains, locus YMR231W, strain pep5, stronger effect = lower value 0.978 | S. cerevisiae deletion strains, locus YMR263W, strain SAP30, stronger effect = lower value 0.997 and 0.98 | S. cerevisiae deletion strains, locus YMR307W, strain GAS1, stronger effect = lower value 0.974 | S. cerevisiae deletion strains, locus YNL067W, strain RPL9B, stronger effect = lower value 0.984 | S. cerevisiae deletion strains, locus YNL071W, strain lat1, stronger effect = lower value 0.983 | S. cerevisiae deletion strains, locus YNL128W, strain TEP1, stronger effect = lower value 1.01 and 1 | S. cerevisiae deletion strains, locus YNL153C, strain GIM3, stronger effect = lower value 1.01 and 0.993 | S. cerevisiae deletion strains, locus YNL175C, strain NOP13, stronger effect = lower value 1.01 | S. cerevisiae deletion strains, locus YNL197C, strain WHI3, stronger effect = lower value 1 | S. cerevisiae deletion strains, locus YNL209W, strain ssb2, stronger effect = lower value 0.981 | S. cerevisiae deletion strains, locus YNL224C, strain SQS1, stronger effect = lower value 0.988 | S. cerevisiae deletion strains, locus YNL233W, strain BNI4, stronger effect = lower value 0.997 | S. cerevisiae deletion strains, locus YNL248C, strain rpa49, stronger effect = lower value 0.977 | S. cerevisiae deletion strains, locus YNL250W, strain rad50, stronger effect = lower value 0.981 | S. cerevisiae deletion strains, locus YNL271C, strain bni1, stronger effect = lower value 0.994 | S. cerevisiae deletion strains, locus YNL298W, strain CLA4, stronger effect = lower value 0.988 | S. cerevisiae deletion strains, locus YNL307C, strain MCK1, stronger effect = lower value 0.989 | S. cerevisiae deletion strains, locus YNL322C, strain KRE1 (second series), stronger effect = lower value 0.956 | S. cerevisiae deletion strains, locus YNL322C, strain KRE1, stronger effect = lower value 1 | S. cerevisiae deletion strains, locus YNR049C, strain mso1, stronger effect = lower value 0.963 | S. cerevisiae deletion strains, locus YNR052C, strain pop2, stronger effect = lower value 0.986 | S. cerevisiae deletion strains, locus YOL006C, strain TOP1, stronger effect = lower value 1.02 | S. cerevisiae deletion strains, locus YOL012C, strain htz1 0.741 | S. cerevisiae deletion strains, locus YOL147C, strain pex11, stronger effect = lower value 0.988 | S. cerevisiae deletion strains, locus YOR001W, strain rrp6, stronger effect = lower value 1.02 | S. cerevisiae deletion strains, locus YOR061W, strain CKA2, stronger effect = lower value 1 | S. cerevisiae deletion strains, locus YOR069W, strain VPS5, stronger effect = lower value 0.995 | S. cerevisiae deletion strains, locus YOR070C, strain gyp1, stronger effect = lower value 0.982 | S. cerevisiae deletion strains, locus YOR080W, strain dia2, stronger effect = lower value 0.968 | S. cerevisiae deletion strains, locus YOR083W, strain WHI5 (second series), stronger effect = lower value 1.01 | S. cerevisiae deletion strains, locus YOR083W, strain WHI5, stronger effect = lower value 0.96 | S. cerevisiae deletion strains, locus YOR106W, strain vam3, stronger effect = lower value 0.931 | S. cerevisiae deletion strains, locus YOR136W, strain idh2, stronger effect = lower value 0.992 | S. cerevisiae deletion strains, locus YOR144C, strain elg1, stronger effect = lower value 0.982 | S. cerevisiae deletion strains, locus YOR184W, strain ser1, stronger effect = lower value 0.962 | S. cerevisiae deletion strains, locus YOR265W, strain rbl2, stronger effect = lower value 0.984 | S. cerevisiae deletion strains, locus YOR270C, strain vph1, stronger effect = lower value 0.924 | S. cerevisiae deletion strains, locus YOR290C, strain snf2, stronger effect = lower value 0.965 | S. cerevisiae deletion strains, locus YOR316C, strain cot1, stronger effect = lower value 0.977 | S. cerevisiae deletion strains, locus YPL051W, strain arl3, stronger effect = lower value 0.987 | S. cerevisiae deletion strains, locus YPL055C, strain LGE1, stronger effect = lower value 1.02 and 0.958 | S. cerevisiae deletion strains, locus YPL078C, strain atp4, stronger effect = lower value 0.971 | S. cerevisiae deletion strains, locus YPL106C, strain sse1, stronger effect = lower value 0.954 | S. cerevisiae deletion strains, locus YPL240C, strain hsp82, stronger effect = lower value 0.993 | S. cerevisiae deletion strains, locus YPL241C, strain CIN2, stronger effect = lower value 0.998 and 0.991 | S. cerevisiae deletion strains, locus YPR119W, strain clb2, stronger effect = lower value 0.995 | S. cerevisiae deletion strains, locus YPR141C, strain kar3, stronger effect = lower value 0.976 | S. cerevisiae deletion strains, locus YPR163C, strain tif3, stronger effect = lower value 0.986 | S. cerevisiae deletion strains, locus YPR167C, strain met16, stronger effect = lower value 0.995 | S. cerevisiae deletion strains, strain wtn01, stronger effect = lower value 0.99 | S. cerevisiae strains, strain wild type, stronger effect = lower value 0.977
